Screening data (PubChem BioAssay)
HT1080-NT tox = qHTS for induction of synthetic lethality in tumor cells producing 2HG: qHTS for the HT-1080-NT fibrosarcoma cell line. HT-1080-NT fibrosarcoma viability, CellTiter-Glo ATP luminescence, 48 h. Potency, µM (doses to about 46.1 µM), for the others: at the top dose activity, negative = less viability, most hits filed as cytotoxic. 360,000 tested, 1.6% active. AID 686970, 2013;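 also: NT is the 2HG producing partner of a matched IDH1 knockdown line; potency is read from the fitted curve at half-maximal effect; 0% = DMSO-treated cells and -100% = media-only wells without cells; nearly all actives have a fitted effect of over 55% in size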
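Toxicity toward the 2HG-producing NT line was scored as %Activity, normalised to DMSO and no-cell wells, from CellTiter-Glo luminescence after 48 hours' treatment.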
TDP1 cell CPT = qHTS for Inhibitors of human tyrosyl-DNA phosphodiesterase 1 (TDP1): qHTS in cells in presence of CPT | AID 686979, 2013 | Potency, µM (titrated, usually from 46.2 µM), inactives show at the highest dose activity change, negative = growth inhibition, usual class: inhibitors | chicken DT40 Tdp1-/-;hTDP1 cells + 20 nM CPT, ATP luminescence, 48 h | 420,000 tested, 12% active; also: potency is read from the fitted curve at half-maximal effect; nearly all actives have a fitted effect of over 55% in size
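Chicken DT40 Tdp1-/- cells complemented with human TDP1, 400 cells/well, exposed to compounds plus 20 nM camptothecin for at least 48 h at 37 C; viability read as ATP content by CellTiter-Glo luminescence.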
HT1080 IDH1KD tx = qHTS for induction of synthetic lethality in tumor cells producing 2HG: qHTS for the HT-1080-IDH1KD cell line. HT-1080 IDH1 knockdown viability, ATP luminescence, 48 h. Potency, µM (doses to about 46.1 µM), for inactives: top-dose activity, negative = toxicity, actives largely listed as cytotoxic. 360,000 tested, 2% active;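 also: potency is read from the fitted curve at half-maximal effect; 0% = DMSO wells and -100% = cell-free medium wells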
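Knockdown cells (IDH1KD HT-1080) received compounds 2 h after plating at 750 cells/well and were kept 48 h at 37 °C in 5% FBS RPMI. A CellTiter-Glo luminescence read gave % activity for curve fitting.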
DT40 TDP1 no CPT = qHTS for Inhibitors of human tyrosyl-DNA phosphodiesterase 1 (TDP1): qHTS in cells in absence of CPT; DT40 Tdp1-/- hTDP1 cells, no CPT, ATP luminescence, 48 h; Potency, µM (top dose mostly 46.2 µM), for the others: at the top dose activity change, negative = growth inhibition, usual class: inhibitors; 420,000 tested, 15% active; AID 686978, 2013; also: potency is read from the fitted curve at half-maximal effect; nearly all actives have a fitted effect of over 55% in size
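Cells were dispensed at 400 per well, compounds added by pin tool, plates incubated ≥48 hr at 37 °C, then CellTiter-Glo added for 30 min at room temperature before luminescence reading. Line: DT40 Tdp1-/- complemented with hTDP1; camptothecin omitted.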
uPA generation = qHTS for Inhibitors of Cell Surface uPA Generation; cell surface uPA generation assay, qHTS; Potency, µM (doses to about 38.3 µM), for inactives: at the top dose activity change, negative = inhibition, actives largely listed as inhibitors; 330,000 tested, 0.31% active; AID 540303, 2011; active = well fitted inhibition curve with a large enough effect; inconclusive = small, poorly fitted or top-dose-only effect; inactive = no such curve, though single readings can be large or run the other way; tested in mouse RAW 264.7 cells; also: potency is read from the fitted curve at half-maximal effect; nearly all actives have a fitted effect of over 55% in size
IL1B secr inh = qHTS for Inhibitors of Inflammasome Signaling: IL-1-beta AlphaLISA Primary Screen; 360,000 tested, 4.7% active; activity change, % at 57.5 µM; AID 743279, 2014; THP-1 LPS/ATP IL-1B secretion, AlphaLISA, 16 h; active compounds read low; in the data active = activity change below about -50%; inconclusive = mostly about -30% to -49%
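THP-1 cells pretreated 1 hr with compounds (up to 57.5 uM final), then stimulated with LPS (250 ng/mL final) plus ATP (1.25 mM final); secreted IL-1B measured by AlphaLISA after 16 hr, decreased signal indicating inhibition.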
* = called active by the depositor. Shown are actives, neighbours in structure and some others; about 19% of the full set was active somewhere. Unless noted, calls follow the shape of the dose curve; as a rule, active = well fitted curve in the direction sought with a large enough effect; inconclusive = small, poorly fitted or top-dose-only effect, or another doubt; inactive = no such curve, though single readings can be large; an effect the other way counts as inactive or inconclusive. Unless noted, % is scaled to controls: 0 for no effect and ±100 for the full control effect.

Results for Cc1oc2c(c1C(=O)Nc1cccc(Br)c1)C1=NCCN1C=N2 ?
TDP1 cell CPT: -6.0%; DT40 TDP1 no CPT: -8.3%

What do the screens show for `O=C(Nc1ccccc1C(=O)Nc1nnc(C(F)(F)F)s1)c1ccccc1Cl`?
HT1080-NT tox: 10.3µM*; TDP1 cell CPT: inconclusive; HT1080 IDH1KD tx: 10.3µM*; DT40 TDP1 no CPT: 16.4µM*; uPA generation: -7.2%; IL1B secr inh: -73.4*

Results for O=[N+]([O-])c1ccc(C(O)CN2CCOCC2)cc1 (configuration not stated) ?
HT1080-NT tox: -4.8%; TDP1 cell CPT: 1.5%; HT1080 IDH1KD tx: -1.8%; DT40 TDP1 no CPT: -2.2%; uPA generation: -0.3%; IL1B secr inh: 18.8

How did CC(C)CN(/C=N/c1sc2c(c1C#N)CCCCC2)CC(C)C do in these assays?
HT1080-NT tox: 9.1%; TDP1 cell CPT: 20.6µM*; HT1080 IDH1KD tx: 6.5%; DT40 TDP1 no CPT: 14.6µM*; uPA generation: 6.1%; IL1B secr inh: 15.5

How did O=C(NCCC1=CCCCC1)c1ccc(-n2cncn2)c([N+](=O)[O-])c1 do in these assays?
HT1080-NT tox: -0.3%; TDP1 cell CPT: inconclusive; HT1080 IDH1KD tx: -9.4%; DT40 TDP1 no CPT: -14.1%; uPA generation: 11.4%; IL1B secr inh: 2.8

What do the screens show for `Cc1c(NC(=O)c2cnc(Cl)c(Cl)c2)c(=O)n(-c2ccccc2)n1C`?
HT1080-NT tox: 7.8%; TDP1 cell CPT: 6.5%; HT1080 IDH1KD tx: -0.6%; DT40 TDP1 no CPT: -15.8%; uPA generation: 2.6%; IL1B secr inh: 1.2

How did Cc1ccccc1C(=O)N(C)[C@H]1C[C@H]2c3[nH]c4ccccc4c3CCN2C(=O)[C@H]1[C@H](C)O do in these assays?
HT1080-NT tox: -9.7%; TDP1 cell CPT: inconclusive; HT1080 IDH1KD tx: 1.4%; DT40 TDP1 no CPT: 20.6µM*; IL1B secr inh: -15.2

How did Cc1cccc(NC(=S)NCC23C=CC(O2)C2C(=O)N(c4ccc(Cl)cc4)C(=O)C23)c1 (configuration not stated) do in these assays?
HT1080-NT tox: -5.7%; TDP1 cell CPT: inconclusive; HT1080 IDH1KD tx: -7.3%; DT40 TDP1 no CPT: 20.6µM*; uPA generation: -3.2%; IL1B secr inh: -5.1

How did CCOc1cccc(CN2CCCC(C(=O)c3cccc(C(F)(F)F)c3)C2)c1O (configuration not stated) do in these assays?
HT1080-NT tox: -0.2%; TDP1 cell CPT: -1.0%; HT1080 IDH1KD tx: 2.1%; DT40 TDP1 no CPT: -6.3%; uPA generation: 5.4%; IL1B secr inh: -15.5

How did Cc1ccc(NC(=O)CCCSc2ccccc2)cc1S(=O)(=O)N1CCOCC1 do in these assays?
HT1080-NT tox: -22.3%; TDP1 cell CPT: 3.2%; HT1080 IDH1KD tx: -0.9%; DT40 TDP1 no CPT: -11.3%; uPA generation: -5.3%; IL1B secr inh: -51.6*

What do the screens show for `O=C(NCCNC(=O)c1ccco1)c1ccc(F)cc1`?
HT1080-NT tox: 16.0%; TDP1 cell CPT: 7.7%; HT1080 IDH1KD tx: 11.7%; DT40 TDP1 no CPT: 7.1%; uPA generation: 4.2%; IL1B secr inh: -5.8

What do the screens show for `COCCn1c(=O)c(-c2cccc(C#N)c2)nc2cnc(OCc3ccccc3)nc21`?
TDP1 cell CPT: -10.5%; DT40 TDP1 no CPT: -23.7%

Results for COc1ccc(-n2c(SC3CCOC3=O)nc3ccccc3c2=O)cc1OC (configuration not stated) ?
HT1080-NT tox: -2.9%; TDP1 cell CPT: -14.0%; HT1080 IDH1KD tx: -2.0%; DT40 TDP1 no CPT: 2.6%; uPA generation: -15.3%; IL1B secr inh: -13.5

What do the screens show for `O=C(O)c1ccc2c(c1)CCC2`?
HT1080-NT tox: 4.7%; TDP1 cell CPT: inconclusive; HT1080 IDH1KD tx: 4.4%; DT40 TDP1 no CPT: 5.0%; uPA generation: 2.3%; IL1B secr inh: 9.7

What do the screens show for `CCOC(=O)Cn1nnnc1C(CC)N(Cc1ccccc1)Cc1cc2cc(C)ccc2[nH]c1=O` (configuration not stated)?
HT1080-NT tox: 12.0%; TDP1 cell CPT: inconclusive; HT1080 IDH1KD tx: -0.8%; DT40 TDP1 no CPT: -29.1%; IL1B secr inh: 15.7

How did Cc1ccc(NC2=NC3(CCCC3)N=C(N)N2)c(C)c1 do in these assays?
HT1080-NT tox: 18.4µM*; TDP1 cell CPT: 2.91µM*; HT1080 IDH1KD tx: 16.4µM*; DT40 TDP1 no CPT: 3.66µM*; uPA generation: 1.2%; IL1B secr inh: -2.9

How did COc1ccc(C(=O)Nc2nc(CC(=O)NCCc3cccc(OC)c3)cs2)cc1 do in these assays?
HT1080-NT tox: -1.3%; TDP1 cell CPT: inconclusive; HT1080 IDH1KD tx: -8.7%; DT40 TDP1 no CPT: 14.6µM*; uPA generation: -6.4%; IL1B secr inh: inconclusive

How did O=C1c2cnc3nc(SCc4ccccc4)nn3c2CC2c3ccccc3CCN12 (configuration not stated) do in these assays?
HT1080-NT tox: -22.1%; TDP1 cell CPT: inconclusive; HT1080 IDH1KD tx: 1.3%; DT40 TDP1 no CPT: 18.4µM*; uPA generation: 0.9%; IL1B secr inh: 0.0

How did C[C@H](CO)N1C[C@H](C)[C@@H](CN(C)S(=O)(=O)c2cn(C)cn2)Oc2ncc(Br)cc2C1=O do in these assays?
HT1080-NT tox: -16.6%; TDP1 cell CPT: 14.7%; HT1080 IDH1KD tx: 2.9%; DT40 TDP1 no CPT: inconclusive; IL1B secr inh: 13.0

What do the screens show for `O=C(CSc1nnc(-c2ccccc2)c(-c2ccccc2)n1)N1CCc2ccccc21`?
HT1080-NT tox: 0.6%; TDP1 cell CPT: 15.8µM*; HT1080 IDH1KD tx: 6.1%; DT40 TDP1 no CPT: inconclusive; IL1B secr inh: 5.2

Results for O=c1cc(-c2ccc(Cl)cc2)[nH]c2ccccc12 ?
HT1080-NT tox: -8.8%; TDP1 cell CPT: 4.11µM*; HT1080 IDH1KD tx: -9.9%; DT40 TDP1 no CPT: 6.51µM*; uPA generation: inconclusive; IL1B secr inh: 12.5

Results for CCCCN(C(=O)c1cc2c(s1)CCC2)c1c(N)n(CCCC)c(=O)[nH]c1=O ?
HT1080-NT tox: 1.2%; TDP1 cell CPT: -11.9%; HT1080 IDH1KD tx: 12.0%; DT40 TDP1 no CPT: -15.8%; uPA generation: -2.2%; IL1B secr inh: -4.4

Results for COc1ccc(C)cc1Nc1n[n+](C)c(-c2c3ccccc3cc3ccccc23)s1 ?
HT1080-NT tox: 10.1%; TDP1 cell CPT: -19.7%; HT1080 IDH1KD tx: 0.8%; DT40 TDP1 no CPT: -7.3%; uPA generation: -0.8%; IL1B secr inh: -10.7

Results for CS(=O)(=O)c1nc(S(=O)(=O)c2ccc(Cl)cc2)c(NCCCN2CCCC2=O)s1 ?
HT1080-NT tox: 6.1%; TDP1 cell CPT: -1.4%; HT1080 IDH1KD tx: -6.1%; DT40 TDP1 no CPT: 15.3%; uPA generation: -1.9%; IL1B secr inh: -1.2
